GDH-TPI inh – counter-screen for M. tuberculosis FBA inhibitors: GDH-TPI coupled enzymes; AID 588335; GDH-TPI coupled enzyme counterscreen, NADH absorbance; inhibition, % at 4.8 µM; hit rate 1.2% among 360,000; in the data active means inhibition above about 30%;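 further: 0% = DMSO wells and 100% = wells lacking the enzyme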
FBA Mtb inh – inhibits M. tuberculosis FBA enzyme. P9WQA3. purified M. tuberculosis FBA, fluorescence read-out. inhibition, % at 1 µM. hit rate 2.3% among 360,000; in the data active means inhibition above about 27%;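 further: 0% = vehicle and 100% = reference inhibitor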
Target sequence (P9WQA3 whole entry, looked up): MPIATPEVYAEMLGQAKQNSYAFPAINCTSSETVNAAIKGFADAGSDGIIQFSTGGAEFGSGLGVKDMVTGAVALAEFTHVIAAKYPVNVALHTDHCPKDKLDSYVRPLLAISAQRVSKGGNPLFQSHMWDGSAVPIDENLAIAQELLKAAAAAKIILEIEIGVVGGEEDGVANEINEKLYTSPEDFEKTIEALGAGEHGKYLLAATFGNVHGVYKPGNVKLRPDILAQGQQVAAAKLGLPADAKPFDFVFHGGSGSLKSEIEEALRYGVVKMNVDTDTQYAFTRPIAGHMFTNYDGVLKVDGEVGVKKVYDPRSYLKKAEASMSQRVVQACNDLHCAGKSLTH
Rv3671c inh – inhibits the M. tuberculosis serine protease Rv3671c; inhibition, % at 5.96 µM; AID 2606; hit rate 0.048% among 320,000; P9WHR9; in the data active means inhibition above about 38%;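 further: extracellular domain of Rv3671c used as enzyme; 0% = enzyme with DMSO and 100% = no enzyme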
PriA SSB inh – K. pneumoniae PriA-SSBct interaction inhibition; AlphaScreen SSBct-PriA binding, biotinylated peptide; inhibition, % at 33 µM; hit rate 0.6% among 430,000; AID 1272365; in the data active means inhibition mostly above about 37%, no sharp cut-off; inactive means mostly below about 20%;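 further: plate controls were negative control peptide for no effect and reference peptide for full effect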
Mtb betalactam – beta-lactam sensitization of Mtb H37Rv; M. tuberculosis H37Rv growth with meropenem, percent inhibition; inhibition, % at 25 µM; hit rate 0.27% among 330,000; AID 434955; call rule not given here;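 further: growth measured after seven days incubation then overnight dye step; 0% = bacteria only wells and 100% = bacteria with antibiotic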
UGM FP inh – inhibitors of M. tuberculosis UDP-galactopyranose mutase; P9WIQ1; purified UGM, fluorescence polarization probe displacement; inhibition, % at 10 µM; hit rate 0.06% among 320,000; AID 504406; in the data active means inhibition above about 10%, passing the limit was not always enough
An asterisk follows results filed as active; i = inactive; x = no result given; + = active, no number; ! = not active in a repeat. A selection: hits, their analogues and other compounds. The true share with any hit is near 3.2%.

SMILES | GDH-TPI inh | FBA Mtb inh | Rv3671c inh | PriA SSB inh | Mtb betalactam | UGM FP inh
COc1ccccc1C1=NN(C(=S)Nc2ccccc2)C(c2ccco2)C1 (stereo not given) | 26 | -3 | -13 | 39*! | 65 | 2
Cc1ccc2cc3cc(C(=O)N4CC(C)CC(C)C4)oc3nc2c1 (stereo not given) | 30 | -1 | -58 | -13 | 65 | 3
Clc1cccc(-c2ccc(/C=N/n3cnnc3)o2)c1Cl | 34* | 3 | 5 | x | -5 | -1
C=CCn1c(-c2cccc(OC)c2)nc2nc3ccccc3nc21 | 54* | 3 | -3 | -19 | 6 | -2
CCOc1ccc(-c2cc(=O)n(CC(=O)Nc3ncccc3C)cn2)cc1 | x | x | x | -15 | x | x
O=C1C(=C(c2ccccc2)c2ccccc2)Nc2ccccc21 | 0 | -7 | 19 | 42* | 40 | -3
COc1ccc(CN2C(=O)Cc3c2nc(N)c2c(N)nc(N4CCCCC4)c(C#N)c32)cc1 | x | x | -19 | x | 50 | -2
COc1ccc(Cl)cc1S(=O)(=O)NCCc1ccc(N(C)C)cc1 | x | x | x | 31 | x | x
CCn1c(=N)c(S(=O)(=O)c2ccc(C)cc2)cc2c(=O)n3ccccc3nc21 | x | x | 4 | x | -12 | -1
CC1=CC(c2ccc(Cl)cc2)n2ncnc2N1 (stereo not given) | 6 | 17 | 5 | 8 | -8 | 1
CCOc1cc(C(=O)Nc2nnc(-c3ccc4c(c3)OCCO4)o2)cc(OCC)c1OCC | x | x | x | 1 | x | x
Cc1nc(-c2ccccc2F)sc1CNC(=O)c1c(-c2ccccc2Cl)noc1C | x | x | x | -13 | x | x
COc1ccc(C(=O)N/C(=C\c2ccc(-c3cccc([N+](=O)[O-])c3)o2)C(=O)NCCCN2CCOCC2)cc1 | 47* | -3 | x | x | x | x
COc1ccc(/C=N/Nc2cc(C)nc(N3CCOCC3)n2)c(OC)c1 | 48* | -3 | 6 | i | -6 | 0
COc1ccc(C(C(=O)NC(C)(C)C)N(C(=O)CCC(=O)Nc2cc(C)on2)c2cccc(F)c2)cc1 (stereo not given) | -8 | 0 | -1 | -16 | 2 | -1
Cn1c2nc(=O)n(-c3ccccc3)c(=O)c-2nc2c1CCCC2 | 19 | 184* | x | x | x | x
COc1ccc2[nH]cc(CCNC(=O)CN3C(=O)/C(=C\c4cccs4)SC3=S)c2c1 | x | x | x | 24 | x | x
CCOc1ccc(C(=O)Nc2cccc(-c3cc4ccccc4oc3=O)c2)cc1[N+](=O)[O-] | 32* | 2 | -65 | -2 | 3 | -3
COc1ccc2nc(NCCNC(=S)NCCCN3CCOCC3)c(C#N)cc2c1 | -2 | 8 | 4 | -2 | -10 | -1
CCCCc1cnc2c(c1Cl)c(=O)n(C)c(=O)n2C | x | x | x | -24 | x | x
COC(=O)c1sccc1S(=O)(=O)NCCn1nc(-c2ccccn2)c2c1CCCC2 | x | x | x | 3 | x | x
CCN1CCN(S(=O)(=O)c2cc(OCC(=O)NC3CCCCC3)c(C)cc2Cl)CC1 | 52* | -7 | -3 | -23 | 6 | 3
CCc1cc(=O)oc2c(C)c(OCC(=O)NCCCN3CCCC3=O)ccc12 | 13 | 24 | -3 | -5 | 4 | 1
NC(=NO)c1cccc(CS(=O)(=O)c2ccccn2)c1 | x | x | x | -2 | x | x
O=C(NNc1ccc(Cl)cc1)c1c(F)cccc1Cl | 5 | 2 | -3 | -5 | 96 | -1
SMILES | GDH-TPI inh | FBA Mtb inh | Rv3671c inh | PriA SSB inh | Mtb betalactam | UGM FP inh
CCCCOc1ccc(C(=O)N/C(=C/C=C/c2ccccc2)C(=O)NC)cc1 | 33* | 0 | -10 | 9 | 8 | 0
CC(C)c1csc(NC(=O)C(c2ccccc2)c2ccccc2)n1 | x | x | x | -10 | x | x
COc1coc(C(=O)Nc2nc(-c3ccccn3)cs2)cc1=O | x | x | x | 87* | x | x
COc1cccc(CNCCc2c[nH]c3ccccc23)c1OCc1ccccc1 | -4 | 1 | 1 | 45* | 54 | -2
COc1ccc(NC2CCCN(Cc3cccc4cnccc34)C2)cc1OC (stereo not given) | 20 | 118* | -9 | -1 | 6 | -3
Nc1nc(-c2ccccn2)nc2ccc(Cl)cc12 | x | x | x | 116* | x | x
C=CCc1ccc(OC[C@@H](O)CN2CCN(c3ccccc3OC)CC2)c(OC)c1 | x | x | x | -6 | x | x
CN(CC1CCCO1)S(=O)(=O)c1ccc(C(=O)Nc2nc(-c3cccnc3)cs2)cc1 (stereo not given) | x | x | x | 9 | x | x
CCN(CC)Cc1c(O)ccc2c(C)c(CC(=O)OC)c(=O)oc12 | 24 | + | -2 | -18 | -17 | -2
COc1ccc(-c2nc(=S)c3c(n2CCN2CCOCC2)CC(C)(C)OC3)cc1 | 38* | -1 | -14 | -10 | 1 | 1
COc1ccccc1N(CCCN1C(=O)c2cccc3cccc(c23)C1=O)C(=O)C(C)(C)C | x | x | x | -7 | x | x
CCOC(=O)c1oc2c(CN3CCN(C)CC3)c(O)ccc2c(=O)c1-c1ccccc1OC | 15 | -4 | 3 | -10 | -12 | -2
Cc1ccc(/C=C2\CC3C4CCC5CCCCC5(C)C4CCC3(C)C2O)cc1 (stereo not given) | x | x | x | 7 | x | x
CCN(CC)c1ccc(/C=N/NC(=O)c2cc(-c3ccc(F)cc3)n[nH]2)cc1 | x | x | x | 10 | x | x
O=[N+]([O-])c1cc(F)c(N2CCc3ccccc3C2)cc1N1CCOCC1 | x | x | x | 75* | x | x
Cc1ccc(N=C2C(=O)Nc3ccccc32)cc1C | 8 | 4 | 7 | -13 | 13 | -1
COCCCN1C(=O)c2ccc3c(=O)n4c5ccccc5nc4c4ccc(c2c34)C1=O | x | x | x | -3 | x | x
CCOC(=O)N1CCN(C(=O)c2nn(-c3ccc(F)cc3)c(=O)cc2OC)CC1 | x | x | x | -3 | x | x
Cc1cc(NC(=O)c2cc(-c3ccccc3C)nc3ccccc23)no1 | 0 | -1 | -1 | 15 | 1 | 2
CC(C)CNC(=O)CC(=O)NN=Cc1ccc(F)cc1 | x | x | x | -2 | x | x
O=C(NCc1cccs1)c1cccn2c(=O)c3sccc3nc12 | 31* | 6 | -3 | 0 | -1 | 0
CCN(CC)c1ccc(C=NNS(=O)(=O)c2ccc(C)c([N+](=O)[O-])c2)cc1 | x | x | x | 39* | x | x
COC(=O)C1CSC(C(=O)OC)N1C(=O)Nc1ccc(Cl)cc1 (stereo not given) | 10 | 103* | 2 | -5 | -9 | 3
Cc1c(C)c2ccc(OCC(=O)N3CCN(c4ccccc4)CC3)cc2oc1=O | 9 | 3 | 1 | -4 | 4 | 3
COc1ccc(-n2c(NC(=O)c3ccco3)c(C#N)c3nc4ccccc4nc32)cc1 | 14 | 24 | -90 | 25 | 4 | 0
SMILES | GDH-TPI inh | FBA Mtb inh | Rv3671c inh | PriA SSB inh | Mtb betalactam | UGM FP inh
CC1C[N+](=C2C=C(N3CCOCC3)CC(C)(C)C2)CC(C)O1 (stereo not given) | 61* | 5 | -2 | -5 | -5 | -2
N#CC(C(=O)C12CC3CC(CC(C3)C1)C2)c1nc2ccccc2[nH]1 (stereo not given) | 25 | 3 | -18 | -7 | 100 | -2
COc1ccc(-c2cc3ccc(O)cc3oc2=O)cc1OC | 8 | 119* | -3 | -24 | 4 | -2
O=C(O)c1cccn2ccnc12 | x | x | x | 48* | x | x
Cc1ccccc1/C=N/Nc1nc2ccccc2[nH]1 | 12 | 189* | 8 | x | 65 | 0
COc1ccccc1N=Nc1ccc(N)c(C)c1 | 6 | -9 | 17 | 73* | 50 | 3

Screening results (PubChem BioAssay)
